In PubChem BioAssay AID1159580 (chemical genetic matrix, 2015):
Several values for one entry are separate records, joined by “and”; a condition that tells them apart may be missing. Identical values can stand only once. Hit rate of the full screen: of about 5,500 compounds, about 2,000 (36%) were called active. Not shown: some 18% with an inconclusive outcome. Rule as the data show it: active = normalized growth mostly below about 0.91 (no sharp cut-off); inconclusive = no clear call, values can overlap the other calls; inactive = mostly above about 0.92. The list shows a part of the results.

Assay: chemical genetic growth profiling, strain panel (AID 1159580);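 also: tested at 20 µM; growth read once vehicle control cultures reached saturation at 30 °C; 1 = growth at the plate median or of vehicle wells; lower values mean less growth of the strain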
Details: S. cerevisiae deletion strains, growth OD

Measured: normalized growth

CC1(C)[C@@H]2CC[C@@]1(C)C(=O)C2
inactive: locus YAL013W, strain DEP1, active compounds read low 0.962 | locus YAL021C, strain ccr4, active compounds read low 0.97 | locus YAL026C, strain drs2, active compounds read low 1.03 | locus YAL030W, strain snc1, active compounds read low 1.02 | locus YBL061C, strain skt5, active compounds read low 1.02 | locus YBR009C, strain hhf1, active compounds read low 1.01 | locus YBR021W, strain FUR4, active compounds read low 1 | locus YBR023C, strain chs3, active compounds read low 1.01 | locus YBR171W, strain sec66, active compounds read low 1.02 | locus YBR229C, strain ROT2, active compounds read low 0.99 | locus YBR231C, strain swc5, active compounds read low 1.01 | locus YBR279W, strain paf1, active compounds read low 0.993 | locus YCL011C, strain gbp2, active compounds read low 1 | locus YCL016C, strain dcc1, active compounds read low 0.987 | locus YCL029C, strain bik1, active compounds read low 1 | locus YCL061C, strain MRC1, active compounds read low 1.02 | locus YCL069W, strain vba3, active compounds read low 1.02 | locus YCR088W, strain abp1, active compounds read low 1.01 | locus YDL005C, strain med2, active compounds read low 1.01 | locus YDL035C, strain GPR1, active compounds read low 1.01 | locus YDL040C, strain nat1, active compounds read low 1 | locus YDL074C, strain BRE1, active compounds read low 1.02 | locus YDL101C, strain DUN1, active compounds read low 1 | locus YDL134C, strain PPH21, active compounds read low 0.994 | locus YDL185W, strain tfp1, active compounds read low 1 | locus YDL192W, strain arf1, active compounds read low 1 | locus YDR001C, strain nth1, active compounds read low 1.01 | locus YDR069C, strain doa4, active compounds read low 1.02 | locus YDR101C, strain arx1, active compounds read low 0.995 | locus YDR137W, strain rgp1, active compounds read low 1.02 | locus YDR159W, strain sac3, active compounds read low 1.06 | locus YDR162C, strain NBP2, active compounds read low 1.01 | locus YDR195W, strain ref2 0.972 | locus YDR297W, strain sur2, active compounds read low 1.02 | locus YDR318W, strain mcm21, active compounds read low 0.996 | locus YDR334W, strain swr1, active compounds read low 1.01 | locus YDR335W, strain msn5, active compounds read low 0.993 | locus YDR388W, active compounds read low 1.01 | locus YDR392W, strain spt3, active compounds read low 0.902 | locus YDR502C, strain sam2, active compounds read low 0.995 | locus YEL003W, strain gim4, active compounds read low 1.01 | locus YEL037C, strain rad23, active compounds read low 1 | locus YEL061C, strain CIN8 (second series), active compounds read low 1 | locus YEL061C, strain CIN8, active compounds read low 1 | locus YER015W, strain faa2, active compounds read low 1.01 | locus YER016W, strain bim1, active compounds read low 1.01 | locus YER110C, active compounds read low 1.01 | locus YER111C, strain swi4, active compounds read low 1.01 | locus YER155C, strain BEM2 (second series), active compounds read low 1.02 | locus YER155C, strain BEM2, active compounds read low 0.982 | locus YER167W, strain BCK2, active compounds read low 0.992 | locus YFR010W, strain ubp6, active compounds read low 1.02 | locus YGL078C, strain dbp3, active compounds read low 0.996 | locus YGL086W, strain mad1, active compounds read low 0.995 | locus YGL167C, strain pmr1, active compounds read low 1.01 | locus YGL173C, strain kem1, active compounds read low 1.03 | locus YGL227W, strain vid30, active compounds read low 1.01 | locus YGL240W, strain doc1, active compounds read low 1.01 | locus YGL248W, strain PDE1, active compounds read low 0.99 | locus YGL253W, strain hxk2, active compounds read low 1.02 | locus YGR078C, strain PAC10, active compounds read low 1.01 | locus YGR135W, strain pre9, active compounds read low 0.996 | locus YGR252W, strain gcn5, active compounds read low 0.937 | locus YHR013C, strain ard1, active compounds read low 0.991 | locus YHR027C, strain rpn1, active compounds read low 1.02 | locus YHR030C, strain SLT2, active compounds read low 1 and 1.03 | locus YHR079C, strain IRE1 (second series), active compounds read low 0.997 | locus YHR079C, strain IRE1, active compounds read low 1.05 | locus YHR094C, strain hxt1, active compounds read low 1 | locus YHR129C, strain ARP1, active compounds read low 1 | locus YHR142W, strain chs7, active compounds read low 0.989 | locus YHR200W, strain rpn10, active compounds read low 1 | locus YIL066C, strain RNR3, active compounds read low 1.03 | locus YIL073C, strain SPO22, active compounds read low 1.02 | locus YIL125W, strain kgd1, active compounds read low 1 | locus YIR030C, strain dcg1, active compounds read low 0.996 | locus YJL092W, strain hpr5, active compounds read low 1.01 | locus YJL095W, strain BCK1 (second series), active compounds read low 1.01 | locus YJL095W, strain BCK1, active compounds read low 1.02 and 1.05 | locus YJL115W, strain asf1, active compounds read low 1.01 | locus YJL129C, strain trk1, active compounds read low 1.03 | locus YJL134W, strain LCB3, active compounds read low 0.995 | locus YJL154C, strain vps35, active compounds read low 1.01 | locus YJL164C, strain tpk1, active compounds read low 0.98 | locus YJL166W, strain qcr8, active compounds read low 1.03 | locus YJL168C, strain set2, active compounds read low 1.01 | locus YJL187C, strain SWE1 (second series), active compounds read low 1.01 | locus YJL187C, strain SWE1, active compounds read low 1 | locus YJR043C, strain POL32, active compounds read low 1.01 | locus YJR066W, strain TOR1, active compounds read low 0.973 | locus YKL009W, strain mrt4, active compounds read low 0.987 | locus YKL068W, active compounds read low 0.992 | locus YKL085W, strain MDH1 (second series), active compounds read low 1.01 | locus YKL085W, strain MDH1, active compounds read low 1.01 | locus YKL160W, strain elf1, active compounds read low 0.976 | locus YKR001C, strain vps1, active compounds read low 0.992 | locus YKR026C, strain gcn3, active compounds read low 1.01 | locus YKR091W, strain srl3, active compounds read low 0.996 | locus YLL001W, strain dnm1, active compounds read low 0.962 | locus YLL026W, active compounds read low 1.01 | locus YLL041C, strain sdh2, active compounds read low 1.01 | locus YLR027C, strain aat2, active compounds read low 1.01 | locus YLR039C, strain RIC1, active compounds read low 1.03 | locus YLR058C, strain SHM2, active compounds read low 1 | locus YLR102C, strain apc9, active compounds read low 0.992 | locus YLR113W, strain HOG1, active compounds read low 1.05 | locus YLR221C, strain rsa3, active compounds read low 1.05 | locus YLR258W, strain gsy2, active compounds read low 0.986 | locus YLR262C, strain YPT6 (second series), active compounds read low 1.01 | locus YLR262C, strain YPT6, active compounds read low 1.05 | locus YLR268W, strain sec22, active compounds read low 0.987 | locus YLR320W, strain mms22, active compounds read low 1.04 | locus YLR330W, strain CHS5, active compounds read low 0.996 | locus YLR342W, strain FKS1 (second series), active compounds read low 1.02 | locus YLR342W, strain FKS1, active compounds read low 1.01 | locus YLR357W, strain rsc2, active compounds read low 0.993 | locus YLR370C, strain arc18, active compounds read low 1.01 | locus YLR371W, strain rom2, active compounds read low 1 | locus YLR384C, strain iki3, active compounds read low 1.02 | locus YLR418C, strain cdc73, active compounds read low 0.994 | locus YML016C, strain PPZ1, active compounds read low 0.997 | locus YML032C, strain rad52, active compounds read low 1 | locus YML120C, strain ndi1, active compounds read low 0.981 | locus YML124C, strain tub3, active compounds read low 1.01 | locus YMR058W, strain fet3, active compounds read low 1.03 | locus YMR078C, strain ctf18, active compounds read low 1.01 | locus YMR125W, strain sto1, active compounds read low 0.987 | locus YMR129W, active compounds read low 1 | locus YMR205C, strain PFK2, active compounds read low 1 | locus YMR223W, strain ubp8, active compounds read low 1 | locus YMR231W, strain pep5, active compounds read low 1.01 | locus YMR307W, strain GAS1, active compounds read low 0.98 | locus YNL067W, strain RPL9B, active compounds read low 1 | locus YNL071W, strain lat1, active compounds read low 1.01 | locus YNL183C, strain NPR1, active compounds read low 0.985 | locus YNL209W, strain ssb2, active compounds read low 0.991 | locus YNL233W, strain BNI4, active compounds read low 1.01 | locus YNL248C, strain rpa49, active compounds read low 1.04 | locus YNL250W, strain rad50, active compounds read low 1.03 | locus YNL271C, strain bni1, active compounds read low 1 | locus YNL298W, strain CLA4, active compounds read low 0.99 | locus YNL307C, strain MCK1, active compounds read low 0.997 | locus YNL322C, strain KRE1 (second series), active compounds read low 1.01 | locus YNL322C, strain KRE1, active compounds read low 0.985 | locus YNR049C, strain mso1, active compounds read low 1.01 | locus YNR052C, strain pop2, active compounds read low 0.999 | locus YOL012C, strain htz1 1.32 | locus YOL147C, strain pex11, active compounds read low 1 | locus YOR001W, strain rrp6, active compounds read low 1.07 | locus YOR061W, strain CKA2, active compounds read low 1.01 | locus YOR069W, strain VPS5, active compounds read low 1 | locus YOR070C, strain gyp1, active compounds read low 1.03 | locus YOR080W, strain dia2, active compounds read low 1.01 | locus YOR083W, strain WHI5, active compounds read low 0.973 | locus YOR106W, strain vam3, active compounds read low 0.991 | locus YOR136W, strain idh2, active compounds read low 0.991 | locus YOR144C, strain elg1, active compounds read low 0.996 | locus YOR184W, strain ser1, active compounds read low 0.992 | locus YOR231W, strain MKK1, active compounds read low 1.05 | locus YOR265W, strain rbl2, active compounds read low 1 | locus YOR270C, strain vph1, active compounds read low 1.06 | locus YOR290C, strain snf2, active compounds read low 0.969 | locus YOR316C, strain cot1, active compounds read low 0.999 | locus YPL051W, strain arl3, active compounds read low 0.997 | locus YPL055C, strain LGE1, active compounds read low 1 | locus YPL078C, strain atp4, active compounds read low 0.966 | locus YPL106C, strain sse1, active compounds read low 1.01 | locus YPL240C, strain hsp82, active compounds read low 1.01 | locus YPL241C, strain CIN2, active compounds read low 1 | locus YPL256C, strain CLN2, active compounds read low 1.01 | locus YPR119W, strain clb2, active compounds read low 0.998 | locus YPR141C, strain kar3, active compounds read low 0.986 | locus YPR163C, strain tif3, active compounds read low 0.999 | locus YPR167C, strain met16, active compounds read low 1 | strain wtn01, active compounds read low 0.987
